Our source for the potentiation values is PubChem BioAssay AID540277 (National Center for Advancing Translational Sciences (NCATS), 2011).

Screen size: about 320,000 compounds; about 55 (0.02%) were called active. Not shown: some 3% with an inconclusive outcome. The sample as a whole holds a higher share of actives than the screen did. Values without a mark were called inactive. No stated cut-off is given here; in the data, active means potentiation above about 80%; inconclusive means between about 30% and that limit; inactive means weaker than that.

Transient receptor potential cation channel subfamily V member 1 (Homo sapiens), sequence (Q8NER1 whole entry, looked up): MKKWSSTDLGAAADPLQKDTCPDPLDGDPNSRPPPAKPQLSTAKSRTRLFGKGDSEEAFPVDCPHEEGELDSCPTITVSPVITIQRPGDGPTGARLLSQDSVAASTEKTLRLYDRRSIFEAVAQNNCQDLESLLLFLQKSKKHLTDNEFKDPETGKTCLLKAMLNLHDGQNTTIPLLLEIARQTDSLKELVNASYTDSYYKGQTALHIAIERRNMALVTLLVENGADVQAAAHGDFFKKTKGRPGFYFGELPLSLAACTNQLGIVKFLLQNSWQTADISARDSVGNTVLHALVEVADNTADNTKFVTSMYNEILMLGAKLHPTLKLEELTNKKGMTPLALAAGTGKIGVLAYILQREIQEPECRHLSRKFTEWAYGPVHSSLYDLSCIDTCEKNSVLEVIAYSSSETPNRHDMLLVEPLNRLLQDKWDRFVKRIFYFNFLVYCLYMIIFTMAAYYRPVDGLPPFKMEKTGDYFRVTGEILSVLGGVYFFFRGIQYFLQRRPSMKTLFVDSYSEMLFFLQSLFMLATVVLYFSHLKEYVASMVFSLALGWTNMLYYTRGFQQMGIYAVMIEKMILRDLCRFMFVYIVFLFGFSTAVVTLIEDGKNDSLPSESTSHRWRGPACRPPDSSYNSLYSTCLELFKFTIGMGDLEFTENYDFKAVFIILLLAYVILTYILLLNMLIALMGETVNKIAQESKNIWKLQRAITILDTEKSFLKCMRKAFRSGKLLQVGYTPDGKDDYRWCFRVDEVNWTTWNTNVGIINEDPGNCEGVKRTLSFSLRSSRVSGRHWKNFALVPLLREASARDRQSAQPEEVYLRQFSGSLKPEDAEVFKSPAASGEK

The target of this test is Transient receptor potential cation channel subfamily V member 1 (Homo sapiens) (UniProt Q8NER1). Briefly: HTS Assay for Compounds that Act as Potentiators of the Vanilloid Receptor 1. Further: 0% is about no effect. As to conditions: TRPV1-expressing cells, Fluo-8 calcium influx, capsaicin EC20 potentiation; at 8.33 µM; stronger effect = higher value. An excerpt:
The transient receptor potential ion channel, family V, number 1, (TRPV1) is one of the most important molecular transducers of painful stimuli and a potential target for analgesic drug development. Although recent clinical trials with orthosteric antagonists have not produced a successful drug because of a hyperthermia side effect and their tendency to block thermal noxious pain, this ion channel is undeniably well placed in the pain pathway, and the idea of blocking pain signals before they enter the CNS is an excellent concept and of proven efficacy when TRPV1 agonists are used. We propose a new approach involving allosteric modulation to impose an activity-dependent constraint within the context of inflammation and tissue damage that would alter the responsiveness of the channel in a way that an orthosteric vanilloid antagonist cannot achieve. We believe that the allosteric modulator approach has not been explored for this target. The main goal of this proposal is to identify additional, new, potent allosteric modulators of TRPV1 that can be used to investigate TRPV1 function. Our recent report provides evidence of proof of concept, but the compounds are just at the edge of utility in terms of potency. […] The question of whether they can be used as analgesic agents is complex, but if suitable compounds are identified then testing for analgesic properties will be conducted. NIH Chemical Genomics Center [NCGC] NIH Molecular Libraries Probe Centers Network [MLPCN] MLPCN Grant: MH089480-1A1 Assay Submitter (PI): Michael Iadarola, National Institute of Dental and Cranofacial Research
Upon TRPV1 activation in TRPV1 cells, the channel opens and extracellular cations flow through the channel into the cytosol. A calcium binding dye (Fluo-8) becomes fluorescent when bound to calcium. This dye is pre-loaded into cells and is used as a marker for calcium influx. The amount of accumulated calcium is precisely quantified using the FDSS kinetic reader and the calcium dye. For the HTS assay, freshly prepared cells are plated at a density of 2000/well in 3 ul medium in 1536-well plates and cultured overnight at 35.5C. Cells will be loaded with 1 ul of the homogeneous calcium dye (ABD Bioquest) at room temperature for 40 to 90 minutes. Plates will be loaded into the FDSS kinetic reader and a 1 sec / cycle for 10 second baseline signal will be measured. Compound library will then be added with a pintool at 23 nl and measured kinetically for 3 minutes. This portion of the read is considered the agonist portion of the screen. Following the 3 minutes of incubation, an on board pipettor will deliver 1 ul of capsaicin for a final concentration equal to the EC20. Signal will be measured kinetically for an additional 2 minutes. This portion of the read is considered the allosteric enhancer portion of the screen. The FDSS reader has a standard filter set capable of measuring calcium bound Fluo-8 (ex=480 and em=520 nm).
As for `O=C(COC(=O)Cc1ccccc1F)NCCc1ccccc1`, the potentiation was -16%. Turning to `CCC(C(=O)N1CCN(S(=O)(=O)c2sc(C(=O)O)c(C)c2C(=O)O)CC1)c1ccccc1` (stereo unspecified), the potentiation is -6.07%. Under `Cc1ccc(C(=O)CN2C(=O)NC3(CCOc4ccccc43)C2=O)s1` (stereo unspecified) stands -10.3%; under `COc1cccc(NC(=O)CN(C)CC(=O)c2c(N)n(Cc3ccccc3)c(=O)n(C)c2=O)c1`, 23.5%; under `COc1ccc(OC)c(/C=C/C(=O)c2ccc3c(c2)OCO3)c1`, -3.4%. `CC(C)N(Cc1nnc(-c2ccccc2Br)o1)C(=O)c1cc(Cl)nc2ccccc12`: the potentiation was -18.4%. Under `O=C(CN1CCCCC1)NC(=O)Nc1ccccc1F` stands -35.8%; under `Oc1ccc(Cl)cc1C1C=C(c2ccc3c(c2)OCO3)NC(c2c(F)cccc2Cl)N1` (stereo unspecified), 25.7%. Regarding `O=C(NCCN1CCOCC1)c1cccc(S(=O)(=O)Nc2ccc(F)cc2)c1`, the potentiation was 6.45%. To `O=C(COC(=O)c1ccccc1Cl)NC1CCCCCCC1` belongs -4.06%; to `O=C(CN1CCN(S(=O)(=O)c2ccc(Cl)s2)CC1)N1CCCCC1`, -6.4%. To `Cc1cc(C(=O)Nc2nnc(C3CC3)s2)c(C)s1` belongs 9.37%; to `CN(Cc1cccs1)C(=O)CN1C(=O)c2ccccc2S1(=O)=O`, -1.15%; to `O=C(NCc1ccccc1CN1CCCC1)C1CCN(S(=O)(=O)c2ccc(Cl)cc2)CC1`, 1.5%. Under `N#Cc1ccccc1S(=O)(=O)N1CCN(Cc2c(O)ccc3ccccc23)CC1` stands 0.42%; under `COc1ccc(C(=O)N2CCN(c3ccc(C(C)=O)cc3F)CC2)cc1S(=O)(=O)NC1CC1`, -8.79%. Take `CCN1C(=O)C(=O)N(CC(=O)Nc2cc(C)ccc2C)C1=O`: the potentiation was 4.41%. In the case of `CC1CCCN(C(=O)c2cc(-c3ccco3)nc3ccccc23)C1` (stereo unspecified), the potentiation is 27.4%. On to `CN(C(=O)CSc1nnc(-c2ccc(C(C)(C)C)cc2)n1C)C1CCS(=O)(=O)C1` (stereo unspecified), for which the potentiation was -2.39%.

As for `O=S(=O)(c1ccc(SCc2ccccc2)nc1)N1CCCCCC1`, the potentiation was -6.24%. Under `O=C(Nc1ccccn1)C1CCN(S(=O)(=O)c2ccc3c(c2)OCCO3)CC1` stands 1.92%; under `O=C(NNC(=O)c1cc(S(=O)(=O)N2CCCCC2)ccc1Cl)c1ccccc1O`, -1.67%. To `CC(=O)Nc1ccc(Nc2cc(C)nc(Nc3ccc(NC(C)=O)cc3)n2)cc1` belongs 13.9%. With `CCOC(=O)c1cc(OC(=O)c2ccccc2Cl)n(-c2ccccc2)n1`, the potentiation was 0.753%. On to `COc1ccccc1/C=C/C(=O)OCC(=O)NC1CCCCCC1`, for which the potentiation is -11.2%.

Consider `O=c1ccc(S(=O)(=O)N2CCCC2)cn1Cc1nc(-c2ccccc2)no1`, for which the potentiation was -29.3%.

For the compound `Cc1csc2nc(COC(=O)c3cccc(N(C)C)c3)cc(=O)n12`, the potentiation is 15%. To `CN(C)S(=O)(=O)c1cccc(NC(=O)COc2ccc3ccccc3c2)c1` belongs 2.88%. `CC(C)(C)C(=O)CSc1ccc(S(=O)(=O)N2CCCC2)cn1`: the potentiation was 5.19%. As to `COc1ccc(S(=O)(=O)N2CCOCC2)cc1NC(=O)CC1CC2CCC1C2` (stereo unspecified), the potentiation is 2%. Turning to `O=C(CCNC(=O)c1ccc(Cl)cc1)NC1CCCc2ccccc21` (stereo unspecified), the potentiation is 27%. As for `O=C(NCc1ccccc1CN1CCCC1)c1cccc(S(=O)(=O)Nc2ccc(F)cc2)c1`, the potentiation was -2.77%. Consider `CSCCC(NC(=O)c1ccccc1)C(=O)N1CCN(Cc2ccc(Cl)cc2)CC1` (stereo unspecified), for which the potentiation was 10.6%. Under `CCN(CC)c1ccc(NC(=O)CN2C(=O)NC3(CCc4ccccc43)C2=O)cc1` (stereo unspecified) stands -5.69%; under `Cc1ccc(-c2nn(-c3ccccc3)cc2C(=O)NC2CCC(O)CC2)cc1` (stereo unspecified), -7.64%. Consider `CCCCn1c(SCC(=O)N2CCCC2=O)nc2cc(S(N)(=O)=O)ccc21`, for which the potentiation was -9.34%. Consider `O=C(COC(=O)CNC(=O)C1CCCCC1)NCc1ccccc1`, for which the potentiation is -6.14%. To `Cc1ccc(C(=O)NCC(c2cccs2)N(C)C)cc1S(=O)(=O)N1CCOCC1` (stereo unspecified) belongs 2.03%; to `COc1ccc(S(=O)(=O)N2CCOCC2)cc1NC(=O)c1ccc(OCC(C)C)c(OC)c1`, -5.7%. To `COc1ccc(CN2CCc3nc(Nc4ccccc4)ncc3C2)c(OC)c1OC` belongs 1.32%; to `COc1ccc(NC(=O)CC2SC(N3CCCCC3)=NC2=O)cc1OC` (stereo unspecified), 1.27%; to `CCOc1cc(/C=C(/C#N)c2ccc(Cl)cc2)cc(Cl)c1OCC(=O)O`, 12.2%. Under `O=S(=O)(NCCc1ccccn1)c1cc(Cl)cc(Cl)c1O` stands 2.4%.

Take `CCC1(C)NC(=O)N(CC(=O)N2CCN(c3cccc(Cl)c3)CC2)C1=O` (stereo unspecified): the potentiation was -16.1%. With `CCCn1c(N)c(N(CCOC)C(=O)C2CCCC2)c(=O)[nH]c1=O`, the potentiation is 1.87%. Under `CN(C)C(CNC(=O)c1ccc(OCc2cn3ccccc3n2)cc1)c1ccco1` (stereo unspecified) stands -3.83%; under `Cc1ccc(NC(=S)N(Cc2ccco2)C(C)c2cccs2)cc1` (stereo unspecified), 141% (active); under `COc1ccc(S(=O)(=O)Nc2cccc3cccnc23)c(N)c1`, 13.6%.

As to `Cc1ccc2ccc3c(c2n1)NS(=O)(=O)c1ccccc1-3`, the potentiation was 18.5%. To `CCOCc1c(C(=O)N2CCN(Cc3ccc(Br)s3)CC2)oc2ccccc12` belongs -19.8%; to `CCN(CC)CCN1C(=O)C(=O)/C(=C(/O)c2cnn(-c3ccccc3)c2C)C1c1cccs1` (stereo unspecified), -0.404%; to `CCOc1ccc(S(=O)(=O)N2CCCCC2)cc1NC(=O)CN1CCCC1c1cccs1` (stereo unspecified), -19.8%. To `COc1ccccc1-n1nnnc1SCC(=O)NC(=O)Cc1ccccc1` belongs 2.96%; to `O=C(NCC1CCCO1)c1cc2c(s1)CCCC2` (stereo unspecified), -3.61%.

Take `Cc1ccc(NC(=O)Cn2c(C)csc2=O)cc1`: the potentiation was 15%.

On to `O=C(NCCC1=CCCCC1)c1ccc(-n2cncn2)cc1`, for which the potentiation is -28.9%. To `CN(c1ccccc1)S(=O)(=O)c1cccc(NC(=O)Cc2ccc(Cl)cc2)c1` belongs -2.65%; to `Cc1n[nH]c(=O)c2c(NC(=O)CSc3cc(Cl)ccc3Cl)oc(C)c12`, 13.8%. For the compound `Cc1nc2ccc(NC(=O)C3CCCCC3)cc2s1`, the potentiation was -2.49%.

Take `COc1ccc(C(C[N+](=O)[O-])n2nc(C)cc2C)cc1` (stereo unspecified): the potentiation is 0.93%.

Regarding `COc1ccccc1C(=O)NCCC(=O)NC1=NCCS1`, the potentiation was 16.5%. In the case of `Cc1cccc(OCCC(=O)OCc2csc(CC(=O)Nc3ccccc3C)n2)c1`, the potentiation was -3.33%.

In the case of `O=c1ccc2c(-c3ccccc3S(=O)(=O)O)c3ccc(O)c(O)c3oc-2c1O`, the potentiation is 12.9%. Under `Cc1ccc(-n2nc(C)c(C(=O)O)c2-n2cccc2)cc1` stands 21.9%; under `O=C(CSc1nnc(Nc2ccccc2F)s1)NC1CCCC1`, -7.27%; under `Cc1cccc(NS(=O)(=O)c2cccc(C(=O)NNC(=O)c3ccccc3O)c2)c1`, -12.6%. Under `Cc1noc(C)c1C(=O)NCC1COc2ccccc2O1` (stereo unspecified) stands -2.08%; under `Cc1cc(C)cc(-c2nnc(SCC(=O)NC3CC3)o2)c1`, -9.15%. Turning to `COc1ccc(S(=O)(=O)N2CCN(c3ccc(F)cc3)CC2)cc1-c1noc(C)n1`, the potentiation is -6.85%. Under `O=C(N[C@@H](Cc1c[nH]c2ccccc12)C(=O)O)OCC1c2ccccc2-c2ccccc21` stands 1.56%; under `c1ccc2cc(CCCc3cc4ccccc4cn3)ncc2c1`, -8.54%; under `O=C(COC(=O)c1c(Cl)cccc1Cl)Nc1cccc(S(=O)(=O)NC2=NCCCCC2)c1`, 4.82%. To `O=C(O)c1ccccc1N=N/C(=N/Nc1cc(S(=O)(=O)O)ccc1O)c1ccccc1` belongs 1.2%.

On to `Cc1ccc(NC(=O)Cc2nc(COC(=O)C(C)NS(=O)(=O)c3ccc(C)cc3)cs2)cc1` (stereo unspecified), for which the potentiation was 1.83%. To `CC1CN(/C=C/C(=O)C(F)(F)F)CC(C)O1` (stereo unspecified) belongs 11.7%. Consider `NS(=O)(=O)c1ccc(CNC(=O)c2cccc(S(=O)(=O)N3CCc4ccccc43)c2)cc1`, for which the potentiation was 23.8%.

In the case of `CCN(CC)S(=O)(=O)c1ccc(OC)c(NC(=O)CCc2c(C)noc2C)c1`, the potentiation is -15%. Under `CC(C)N(C(=O)CN1CCN(S(=O)(=O)c2ccc(Br)s2)CC1)C(C)C` stands -18.3%; under `O=C(Nc1ccccn1)C1CCN(S(=O)(=O)c2ccccc2)CC1`, -3.8%; under `CCN(CC(=O)Nc1ccc(OC)cc1)C(=O)c1ccc(Cl)c(S(=O)(=O)N2CCCC2)c1`, 0.452%. In the case of `CC(C)c1ccc(/C=C/C(=O)NCCCN2CCOCC2)cc1`, the potentiation was -19.8%.

On to `COc1cccc(C(=O)c2sc3nc(-c4ccccc4)cc(C(F)(F)F)c3c2N)c1`, for which the potentiation is -4.5%. Turning to `CCc1sc(C(=O)N2CCN(CC(=O)Nc3cccc(F)c3)CC2)cc1C`, the potentiation is -11.7%. Under `CCCc1ccc(C(=O)COC(=O)CN2C(=O)NC3(CCCCC3C)C2=O)cc1` (stereo unspecified) stands -5.74%; under `O=C(CSc1nc2[nH]c(=O)[nH]c(=O)c2s1)Nc1cccc(F)c1`, 19.7%.

As to `O=C(CSc1ccccc1)Nc1cccc(S(=O)(=O)N2CCCCC2)c1`, the potentiation is -6.03%. To `CCN(c1ccccc1)S(=O)(=O)c1cccc(C(=O)NCc2ccccc2CN2CCOCC2)c1` belongs -5.32%.

With `CCNC(=O)N1CCN(S(=O)(=O)c2ccc3c(c2)OCCCO3)CC1`, the potentiation was 4.26%. On to `COc1ccc(-c2cc3ncccc3cn2)cc1`, for which the potentiation was -0.0866%. To `CC(C)n1ncc2c(C(=O)NCc3ccccc3CN(C)C)cc(C3CC3)nc21` belongs 3.73%. Turning to `CC(C)Cc1nnc(NC(=O)CCNC(=O)c2ccccc2Cl)s1`, the potentiation was 6.33%.
